# Experimental data taken from PubChem BioAssay AID651702 (NMMLSC, 2012).
# Among all 360,000 compounds or so, about 2,400 (0.67%) were called active.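 Rule for the calls: active = inhibition above about 55% (limit read from the data); inconclusive = no clear call, values can overlap the other calls; inactive = the rest.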 Only a selection was taken, and actives are over-represented in it overall.
# Assay: LAMP-1 surface exposure blockers, TALL-104 cells – cell-based, flow cytometry, MLPCN library, primary screen (AID 651702)
# Conditions: TALL-104 LAMP-1 surface exposure, at 10 µM, stronger effect = higher value, cells stimulated with thapsigargin and PMA
row,SMILES,inhibition
1,CCCCCn1c(=O)[nH]c2cc(C(=O)NCCCN3CCCCC3C)ccc2c1=O (stereo unspecified),-0.7% (inactive)
2,Nc1nc(SCc2ccc([N+](=O)[O-])cc2)c2ncn(C3OC(CO)C(O)C3O)c2n1 (stereo unspecified),-2.7% (inactive)
3,COCCNc1ncnc2c1ncn2[C@H]1CN(Cc2ccc(OC)cc2)C[C@@H](CO)O1,0.2% (inactive)
4,O=C(COc1coc(CN2CCN(c3ccccc3)CC2)cc1=O)Nc1ccccc1F,10.5% (inactive)
5,CCO/C=C1\C(=O)N(c2ccc(OCC)cc2)C(=O)c2ccccc21,-2.4% (inactive)
6,COC(=O)c1ccc(COC(=O)c2cnc(Cl)c(Cl)c2)cc1,-4.5% (inactive)
7,Cc1cc(NC(=O)CS(=O)(=O)c2cn(C)c3ccccc23)no1,-1.6% (inactive)
8,Cc1c(/C=N\NC(=O)c2cc3ccccc3o2)c2ccccc2n1C,65.6% (active)
9,O=C(Nc1ccc(Cl)cn1)c1ccccc1-c1ccccc1,-5.1% (inactive)
10,COc1ccc(/C=C/c2nnc(NC(=O)C(C)C)s2)cc1,2% (inactive)
11,OCCC1CN(Cc2cccn2-c2nccs2)CCN1CCc1ccccc1 (stereo unspecified),1.1% (inactive)
12,O=C(NCCN1CCOCC1)c1cccc(S(=O)(=O)Nc2ccc(F)cc2)c1,-1.1% (inactive)
13,CCCCC[C@H](C)N1C[C@@H](COCc2ccccc2)Oc2cc(N3CC[C@@H](N(C)C)C3)ccc2S1(=O)=O,56.2% (active)
14,O=C(NCc1ccccc1)c1onc(CSc2nc3ccccc3[nH]2)c1C(=O)NCc1ccccc1,-2.7% (inactive)
15,CCOC(=O)Cc1csc(NC(=O)CSc2nnc(-c3cccnc3)n2Cc2ccco2)n1,1% (inactive)
16,CCOC(=O)C1=C(C)N(C[C@@H]2CC[C@@H](Cc3ccc(-c4ccccc4)cc3)O2)C(=O)NC1c1ccc([N+](=O)[O-])cc1 (stereo partly specified),1.6% (inactive)
17,CC(C)CN1CC(C)C(=O)N(c2ccccc2)C1=S (stereo unspecified),1.4% (inactive)
18,COc1ccc(OC)c(CN2C(=O)CCC2(C)c2nnnn2Cc2ccccc2)c1 (stereo unspecified),-8.5% (inactive)
19,OCCNc1nc(Nc2ccc(Cl)c(Cl)c2)nc2ccccc12,57.7% (active)
20,CC(C)Cn1c(N)c(C(=O)NCc2cccs2)c2nc3ccccc3nc21,59.6% (active)
21,O=C(CSc1ccccc1)Nc1cc(Cl)ccc1Oc1ccccc1,-1.8% (inactive)
22,O=c1[nH]c(=S)[nH]c(O)c1/C=C1\C=Nc2ccccc21,-1.2% (inactive)
23,NS(=O)(=O)c1ccc(CCNC(=O)CCCn2c(SCC(=O)N3CCCC3)nc3ccsc3c2=O)cc1,-2.5% (inactive)
24,O=C(NCc1cccnc1)c1ccc(CS(=O)(=O)c2ccc(Br)cc2)o1,2.2% (inactive)
25,Cc1cccc(C)c1NC(=O)N1CC(C)OC(C)C1 (stereo unspecified),-0.4% (inactive)
26,COc1ccc(C2CC(c3cccs3)=NN2c2nc(C)c(C(C)=O)s2)cc1OC (stereo unspecified),87.5% (active)
